A selection: hits, their analogues and other compounds. The true share with any hit is near 17%.
HepG2 viability: HepG2 cytotoxicity, counter-screen for TGF-b inhibitors; HepG2 CAGA-GFP viability, ATP luminescence, 18 h; Potency, µM (titrated, usually from 46.1 µM), for inactives: at the highest dose activity change, negative = cytotoxicity, actives largely listed as cytotoxic; 0.76% of 410,000 active; AID 588856
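CellTiter-Glo luminescence gave cytotoxicity after 18 hours at 37 degrees C. The cells were HepG2 CAGA-GFP in 1% FBS DMEM, stimulated with 500 pg/mL TGF-beta after compound addition. %Activity was normalised to no-cell wells (complete cell-killing) and DMSO (no toxicity), and curves were fitted and classified.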
DT40 TDP1 no CPT: qHTS for Inhibitors of human tyrosyl-DNA phosphodiesterase 1 (TDP1): qHTS in cells in absence of CPT; DT40 Tdp1-/- hTDP1 cells, no CPT, ATP luminescence, 48 h; Potency, µM (series often up to 46.2 µM), for inactives: top-dose activity change, negative = growth inhibition, usual class: inhibitors; 15% of 420,000 active; AID 686978, 2013; also: % is scaled to controls: 0 for no effect and ±100 for the full control effect; nearly all actives have a fitted effect of over 55% in size
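Camptothecin absent (DMSO only). Human TDP1-complemented DT40 knockout cells, 400 cells/well, 37 °C for minimum 48 hr; ATP measured via CellTiter-Glo, 30 min dark incubation, luminescence.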
TGFb SMAD3 inh: inhibitors of TGF-b signaling; HepG2 CAGA-GFP TGF-b/SMAD3 reporter, GFP fluorescence, 18 h; TGF-beta stimulated, 500 pg/mL final; Potency, µM (doses to about 46.1 µM), inactives show at the highest dose activity, negative = inhibition, usual class: inhibitors; 1.2% of 410,000 active; AID 588855; also: % is scaled to controls: 0 for no effect and ±100 for the full control effect; nearly all actives have a fitted effect of over 65% in size
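First, reporter cells (HEPG2 CAGA-GFP) rested 2 h at 37 degrees C. Next, compounds were pinned in and TGF-beta added to 500 pg/mL final. After 18 h, GFP was imaged per cell and summed per well.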
ATXN viability: viability counter-screen for ATXN expression inhibitors; S2 cells (HEK-293 line with an ATXN2-luciferase reporter) viability, CellTiter-Fluor protease fluorescence, 24 h; Potency, µM (top dose mostly 56.7 µM), hits mostly cytotoxic; 0.49% of 400,000 active; AID 651635; also: nearly all actives have a fitted effect of over 40% in size
ATXN2 expr inh: reduces ATXN2 reporter expression in HEK-293 cells; HEK-293 ATXN2-luciferase reporter, luminescence, 24 h; Potency, µM (highest dose often 57 µM), for inactives: at the top dose activity change, negative = inhibition, most hits filed as inhibitors; 0.72% of 360,000 active; AID 1745845; also: % is scaled to controls: 0 for no effect and ±100 for the full control effect; nearly all actives have a fitted effect of over 55% in size
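ATXN2-luciferase reporter cells (luciferase flanked by upstream and downstream ATXN2 gene portions) were treated 24 h at 37 °C with compounds at up to 57 uM. SteadyGlo luminescence gave expression; GF-AFC fluorescence gave viability.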
DT40 TDP1 CPT: growth inhibition of DT40 Tdp1-/-;hTDP1 cells with camptothecin (screen for TDP1 inhibitors). chicken DT40 Tdp1-/-;hTDP1 cells + 20 nM CPT, ATP luminescence, 48 h. Potency, µM (highest dose often 46.2 µM), for the others: top-dose activity change, negative = growth inhibition, most hits filed as inhibitors. 12% of 420,000 active; also: % is scaled to controls: 0 for no effect and ±100 for the full control effect; nearly all actives have a fitted effect of over 55% in size
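Chicken DT40 Tdp1-/- cells complemented with human TDP1, 400 cells/well, exposed to compounds plus 20 nM camptothecin for at least 48 h at 37 C; viability read as ATP content by CellTiter-Glo luminescence.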
Starred values were filed as active, the others as inactive; i = inactive; ? = inconclusive; / = no result shown. Calls follow the shape of the dose curve; as a rule, active = well fitted curve in the direction sought with a large enough effect; inconclusive = small, poorly fitted or top-dose-only effect, or another doubt; inactive = no such curve, though single readings can be large; an effect the other way counts as inactive or inconclusive. Potency is read from the fitted curve at half-maximal effect.

SMILES | HepG2 viability | DT40 TDP1 no CPT | TGFb SMAD3 inh | ATXN viability | ATXN2 expr inh | DT40 TDP1 CPT
CC(=O)c1cccc(NC(=O)Nc2ccc3c(c2)N(C)C(=O)CS3)c1 | -46.0% | 16.4µM* | -20.9% | ? | ? | 16.4µM*
N#C/C(=C\c1c(N2CCN(c3ccccc3)CC2)nc2ccccn2c1=O)C(N)=O | -0.1% | -18.9% | 5.4% | i | 27.4% | -15.7%
Cc1ccc(C(=O)N2CCN(Cc3nc4sc5c(c4c(=O)[nH]3)CCCC5)CC2)cc1 | -38.4% | 20.6µM* | ? | i | -18.4% | 29.1µM*
COc1ccc(CCN2C(=O)CS/C2=N\NC(=O)c2ccc(C(C)(C)C)cc2)cc1OC | -8.0% | 14.6µM* | -18.8% | i | -8.7% | ?
COc1cccc(/C=N/Nc2ncnc3c2[nH]c2ccc(C)cc23)c1OC | 4.3% | 5.8µM* | ? | i | / | 2.06µM*
Cc1c(CCOC(=O)C23CC4CC(CC(C4)C2)C3)sc[n+]1Cc1ccccc1 | 28.1% | 10.3µM* | 9.9% | i | -17.1% | ?
CC(NC(=O)c1cccs1)c1ccc(Br)cc1 (centres undefined) | 11.9% | -16.2% | -13.7% | i | -7.5% | 1.2%
CC(NC(=O)c1ccc(Br)cc1)c1ccc2c(c1)CCCC2 (centres undefined) | -20.7% | ? | 0.0% | i | 10.9% | ?
O=C(NCC(=O)N1CCN(C(c2ccccc2)c2ccccc2)CC1)c1ccccc1Br | -25.0% | 20.6µM* | ? | i | / | ?
C=CS(=O)(=O)c1c2cc(OC)ccc2nc2ccc(OC)cc12 | 14.1µM* | 2.59µM* | ? | / | ? | 2.31µM*
Cc1cccc(N(C)c2cc(C)nc3nc(C)nn23)c1 | -0.3% | ? | ? | i | -9.9% | 16.4µM*
Cc1cc(N2CCN(C(C(=O)NC3CCCC3)c3ccco3)CC2)c2ccccc2n1 (centres undefined) | / | 23.1µM* | / | / | / | 20.6µM*
CC(=O)Nc1ccccc1N(CC(O)Cn1c2ccccc2c2ccccc21)S(=O)(=O)c1ccc(C)cc1 (centres undefined) | -20.5% | 18.4µM* | ? | i | ? | ?
COc1ccc2ccccc2c1CN1CCc2nnc(C(NS(C)(=O)=O)C(C)C)n2CC1 (centres undefined) | / | -17.0% | / | i | / | ?
CCOc1ccccc1OCC(=O)Oc1ccc(C)c(C)c1 | 8.7% | 4.0% | 3.6% | i | / | 3.7%
COc1cccc(NC(=O)CN2CCCCCC2)c1 | -33.6% | 1.4% | -18.9% | i | -3.2% | 2.2%
Cc1ccc(C(=O)Oc2ccc(Cl)c3cccnc23)cc1[N+](=O)[O-] | -44.0% | 20.6µM* | 11.2µM* | i | -30.1% | ?
CCCCCCCCC(=O)c1c(OC)oc(C=O)cc1=O | -25.1% | ? | 2.7% | ? | / | -107.9%
Cc1ccc2c(=O)cc(C(=O)Nc3sc4c(c3C(=O)NCc3ccco3)CCC4)oc2c1 | -34.7% | -22.4% | -10.3% | i | -4.0% | -6.0%
CCOc1ccc(C(=O)N/N=C(/C)C2C(=O)c3ccccc3C2=O)cc1 | 6.5% | 0.651µM* | 2.6% | ? | -32.8% | 0.581µM*
COc1ccc(F)cc1COc1nc(C)nc2ccccc12 | -10.7% | 18.4µM* | -13.2% | i | -21.6% | ?
C/C(=N/Nc1cc(-c2ccccc2)nc(-c2ccccc2)n1)c1ccc(O)cc1 | -111.6% | 13µM* | ? | ? | -6.8% | 16.4µM*
O=C1CC(c2ccccc2)=C(c2ccccc2)C1c1ccccc1 (centres undefined) | -9.0% | ? | -16.2% | ? | -9.2% | 29.1µM*
O=S(=O)(Cc1ccccc1)c1ccccc1-c1nnc(-c2ccccc2)o1 | -1.4% | 16.4µM* | 0.9% | ? | -14.4% | 16.4µM*
C#CCOCCOCCOCCNc1nc(N2CCN(C(=O)CCCCCCCCCCNC(=O)Cn3cc(C[C@@H](C)O)nn3)CC2)nc(N2CCN(C(=O)CCCCCCCCCCNC(=O)[C@H](CCCCN)n3cc(C[C@@H](C)CC)nn3)CC2)n1 | 12.6µM* | 20.6µM* | ? | 20µM* | 25.1µM* | 16.4µM*
SMILES | HepG2 viability | DT40 TDP1 no CPT | TGFb SMAD3 inh | ATXN viability | ATXN2 expr inh | DT40 TDP1 CPT
O=C(NC1CCCC1)c1ccc2c(c1)N(Cc1ccc(F)cc1)CCS2 | -32.0% | ? | ? | ? | / | ?
CC(=O)Oc1cccc(N2C(=O)c3cccc4c([N+](=O)[O-])ccc(c34)C2=O)c1 | -13.9% | 2.91µM* | -7.1% | ? | / | 2.31µM*
CCOC(=O)c1c(NC(=O)CSc2nc(C)cc(C)c2C#N)sc(C(C)=O)c1C | 6.1% | 7.31µM* | ? | i | 11.2% | 9.2µM*
CN(c1ccccc1)S(=O)(=O)c1cccc(NC(=O)CCNC(=O)c2ccc([N+](=O)[O-])cc2)c1 | -35.1% | ? | 0.5% | i | -34.7% | ?
COCc1cc(C)nc(OCC(=O)N/N=C/c2ccc(C)cc2)c1C#N | 27.9% | 9.2µM* | 0.3% | ? | / | 11.6µM*
CN1CCN(C(=O)CCN2C(=O)/C(=C\c3ccc(Cl)cc3Cl)SC2=S)CC1 | -66.5% | 11.6µM* | ? | ? | 3.1% | 14.6µM*
O=C(NCc1ccccc1CN1CCCC1)C1CCN(C(=O)c2ccc(Cl)cc2)CC1 | 0.2% | -23.0% | -0.3% | i | / | -17.5%
Nc1nc(-c2ccco2)nc(N2CCCCC2)n1 | 0.1% | -0.8% | -3.9% | i | -2.9% | -2.3%
N=c1c2c(-c3ccccc3)c(-c3ccccc3)n(Cc3ccco3)c2ncn1CCN1CCOCC1 | -53.4% | ? | ? | ? | ? | ?
COc1cc2ccc3c(CCN(C)C)cc(OC)c(OC)c3c2cc1OC | -21.8% | ? | 22.0% | i | / | -12.0%
COc1ccc2c(c1)c1c(c(=O)n(CCc3ccccc3)c(=O)n1Cc1ccc(F)cc1)n2C | -9.3% | -12.2% | 12.5% | i | 11.7% | -7.6%
CCC(=O)N1c2ccccc2NC2=C(C(=O)CC(C)(C)C2)C1c1ccc(O)c(OC)c1 (centres undefined) | -27.5% | 3.7% | -4.1% | i | -3.7% | -7.5%
Cc1ccc(-c2ccc(=O)n(CC(=O)NCCN(CC(C)C)CC(C)C)n2)cc1 | 0.9% | -19.9% | 0.1% | i | -12.4% | ?
CCCCc1ccc(N/C(N)=N/c2nc(C)cc(C)n2)cc1 | 15.8µM* | 5.17µM* | ? | i | ? | ?
Cc1ccccc1Cn1c2ccccc2c2cnn(CC(=O)N3CCN(c4ccccc4)CC3)c(=O)c21 | 6.1% | ? | ? | i | 1.5% | ?
CO[C@H]1[C@H](NC(=O)C(C)C)c2ccccc2C12CCN(Cc1c(C)nn(C)c1Cl)CC2 | / | -11.6% | / | i | / | 5.2%
